# Source: PubChem BioAssay
# Pf growth 96h: P. falciparum growth inhibition at 96 hours; P. falciparum luciferase reporter growth, 96 h; Potency, µM (titrated, usually from 28.7 µM), most hits filed as inhibitors; AID 504834; 320,000 tested, 6.9% active
#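 Luminescence readout: decreased luciferase signal marks inhibited growth of reporter-expressing P. falciparum in infected red cells (2% hematocrit, 0.05% parasitemia final), exposed to compound two generations (96 h, 37 C, 5% CO2).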
# NS1 inh: blocks influenza NS1 protein function; 270,000 tested, 0.4% active; Potency, µM (doses to about 46.1 µM); calls by dose curve; note: actives are rising curves; nearly all actives have a fitted effect of over 50% in size
#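 Recovery from NS1-induced slow growth read by OD600 in budding yeast switched to galactose assay medium (pH 6.0, -URA) at 1:100 dilution. Compound 23 nl per well; the matching strain lacking NS1 serves as control.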
# HCV inh: inhibitors of hepatitis C virus infection; Huh7.5.1 HCVcc-Cre infection, luciferase reporter, 44 h; Potency, µM (titrated, usually from 41.8 µM), actives largely listed as inhibitors; 340,000 tested, 3.4% active; AID 651820
#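 Cells (1,000/well) were plated 4 h before compound, then infected with HCVcc-Cre virus (~0.5 moi). After 44 h further culture, infection was read as luciferase luminescence following a 15 min substrate incubation at room temperature.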
# Vaccinia mCherry: vaccinia inhibition (mCherry reporter) | Vaccinia virus mCherry reporter infection, fluorescence | Potency, µM (top dose mostly 36.5 µM), actives largely listed as inhibitors | 310,000 tested, 0.63% active; calls by dose curve; tested in A549 cells; note: nearly all actives have a fitted effect of over 35% in size
# Vaccinia Venus: inhibitors of vaccinia virus (Venus reporter); Vaccinia virus Venus reporter expression, fluorescence; Potency, µM (titrated, usually from 36.5 µM), hits mostly inhibitors; 330,000 tested, 0.46% active; AID 720580; calls by dose curve; tested in A549 cells; note: nearly all actives have a fitted effect of over 30% in size
# Pf growth 48h: inhibits P. falciparum growth in the first generation, 48 h | P. falciparum luciferase growth in erythrocytes, 48 h | Potency, µM (titrated, usually from 28.7 µM), hits mostly inhibitors | 310,000 tested, 5.9% active | AID 504832
#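 In quantitative HTS format, infected erythrocytes bearing luciferase-reporter parasites were treated for a single generation at 37 C. Luminescence after adding detection reagent served as the growth measure.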
# Hits are given with their value; n = inactive; u = inconclusive; x = no result given; [ ] = dose if it differs, or a comment. Shown are actives, neighbours in structure and some others; about 11% of the full set was active somewhere. Unless noted, calls come from the whole dose curve; as a rule, active = well fitted inhibition curve with a large enough effect; inconclusive = small, poorly fitted or top-dose-only effect, or another doubt; inactive = no such curve, though single readings can be large or run the other way.
SMILES,Pf growth 96h,NS1 inh,HCV inh,Vaccinia mCherry,Vaccinia Venus,Pf growth 48h
CCc1nnc(NC(=O)c2ccc3c(=O)n4c(nc3c2)CCCCC4)s1,n,n,u,n,n,n
CCCCN(CCCC)CC(O)CN(c1cc([N+](=O)[O-])ccc1OC)S(=O)(=O)c1ccccc1 (configuration not stated),u,n,u,u,n,13µM
CN(C)CCCNC(=S)NCC(c1ccc(Cl)cc1Cl)c1c[nH]c2ccccc12 (configuration not stated),2.1µM,n,11µM,u,u,u
COc1ccccc1-c1cn[nH]c1-c1ccc(OCc2ccccc2)cc1O,3.7µM,n,n,u,n,6.6µM
Cc1ccc(CCSc2ccc(F)cc2)cn1,u,n,n,n,n,n
O=C(O)CC1NC(=S)N(Cc2ccccc2)C1=O (configuration not stated),x,x,x,n,n,x
CCOc1ccc(-c2[nH]ncc2-c2ccccc2)c(O)c1,7.4µM,n,n,x,x,u
COc1ccccc1C(=O)NCCOc1ccc(C)c(C)c1,n,n,n,x,x,u
CCC(CO)NCc1ccc(Br)cc1 (configuration not stated),n,n,n,x,x,n
CN(C)c1ccc(CNCCC(Cc2ccccc2)c2ccco2)cc1 (configuration not stated),9.3µM,n,u,u,n,u
O=C(Cc1ccccc1F)Nc1cccc(S(=O)(=O)N2CCCCC2)c1,x,x,x,n,n,x
Cc1cc(C)n2nc(SCc3cc(=O)oc4cc(O)ccc34)nc2n1,x,n,u,x,x,u
CC1=Nc2ccccc2/C1=C/c1c(O)n(C)c(=O)[nH]c1=O,n,n,n,n,n,n
C=CCc1ccc(OC(=O)NC2CCCCC2)c(OC)c1,n,n,n,n,n,n
COc1ccccc1/C=C1/C(=O)N(c2ccc([N+](=O)[O-])cc2)N=C1C,n,n,n,x,x,u
CC(=O)NC(c1ccc(Cl)cc1)c1c(O)ccc2ccc(O)cc12 (configuration not stated),n,n,n,n,n,n
Cc1cc(C)cc(NC(=O)C2CCN(C(=O)[C@@H]3Cc4ccccc4CN3)CC2)c1,n,n,n,n[7.34 µM],n[7.34 µM],n
Cc1ccc(C(C(=O)NC2CCCCC2)N2CCN(C(=O)c3ccco3)CC2)cc1 (configuration not stated),n,n,n,x,x,12µM
CCN(CC)S(=O)(=O)c1ccc(NC(=O)c2ccc(N(C)S(C)(=O)=O)cc2)cc1,8.3µM,n,4.5µM,x,u,17µM
Cc1cccc(N2CCN(C(=O)COc3cc(=O)n(C)c4ccccc34)CC2)c1C,u,n,u,x,x,12µM
CC(C)(C)c1ccc(C(CC(=O)O)NC(=O)C23CC4CC(CC(C4)C2)C3)cc1 (configuration not stated),n,n,n,x,x,n
CC(C)(C)OC(=O)CN1C(=O)C(Sc2n[nH]c(-c3ccccc3)n2)CCc2ccccc21 (configuration not stated),1.47µM,n,n,n,n,u
Cc1cccc(-n2c(O)c(/C=C3/C(c4ccccc4)=Nc4ccccc43)c(=O)[nH]c2=O)c1,11.7µM,n,u,x,x,10.4µM
Cc1ccccc1C(=O)N1CCN(c2ccc(NC(=O)CSc3ccc(Cl)cc3)cc2)CC1,u,n,11.2µM,n,u,u
COc1cc2c(cc1OC)C1O[C@](CCCCN3C(=O)c4ccccc4C3=O)(C2)OC2=C1C(=O)OC1(CCCCC1)C2,u,n,x,x,x,u
SMILES,Pf growth 96h,NS1 inh,HCV inh,Vaccinia mCherry,Vaccinia Venus,Pf growth 48h
COc1cc2ncc(C(=O)c3ccccc3)c(N3CCN(Cc4ccccc4)CC3)c2cc1OC,u,n,n,n,n,4.7µM
CCN1CCN(C(=S)Nc2cc(C(=O)OC)ccc2C(=O)OC)CC1,n,x,n,x,x,n
O=C(COc1nsnc1N1CCOCC1)Nc1ccc(Cl)cc1,n,n,n,x,x,n
CCn1c(=O)c(C(=O)NCc2ccc(F)cc2)c(O)c2ccccc21,11.7µM,n,u,n,n,n
Cc1ccc(Cn2cccc2/C=N/NC(=S)Nc2ccc(C)cc2)cc1,n,n,n,n,n,u
C=CCC1(CC=C)CCCN1C(=O)CC1C(=O)NCCN1Cc1cc(OC)cc(OC)c1 (configuration not stated),u,n,n,n,n,14.7µM
Cc1ccc(C(C(=O)NC2CCCC2)N2CCCCC2)cc1 (configuration not stated),1.9µM,n,n,n,n,u
COc1ccc(C(=O)Nc2ccccc2C(=O)N/N=C/c2ccccn2)cc1OC,12µM,n,u,u,u,4.1µM
O=S(=O)(c1ccccc1Cl)N1CCC(O)(c2ccc3c(c2)OCO3)CC1,2.94µM,n,n,n,n,n
CCOC(=O)c1ccc(NC2c3ccccc3C(=O)N2c2cccnc2)cc1 (configuration not stated),u,n,n,n,n,n
